Data from the supplement of paper PMC12632987.
Over roughly 4,500 sequences, “median log2 fold change of GCK-ALFA target abundance (FLAG IP / Myc IP barcode read proportion)” has its median near 0.078; the lowest 2% begin near -0.6. Many of the other results were omitted from the sample, so the lowest values are more common in it than they were.

B1: GBRAP_160_3998 (protein)
chain: SEKLAALKAEIAAILAETLELARGEDAAERLAVVRVMGGQILLTLEESGIVSDEALAAVDAILDATAAEVAANPDLTDAELAALLDATLARINAVLEEHS
B2: GBRAP_11_2747 (protein)
chain: KKEKLKEIAKAAEKLAKLLEELIKEGVDNEELLKEAEKALKELKKLVEEYGDESLKKLVEIIEEEFKKAKEDPENALKYLQNALAAARVLAGQVLLDIEE
B3: GBRAP_184_5076 (protein)
chain: AVLEETLRVEDLEEARARLAALRERVADFRGTLVVLVEMPEFERETARAVLEGLAAMKAAGYVTDVTVGFDAPLTEEQVDFVVDTADALGVKVTLALPEE
B4: GBRAP_35_5513 (protein)
chain: SSIDTETEMLVSTLEDATLAVEDLDPETLKKIVESLAELAREFILQNKNDLEALKRVKEELEKLAEALRKRGLDDPLIKEALEKVEEVIKLAEEEIKKIE
B5: GBRAP_160_4713 (protein)
chain: SETAEERKKYVDEEFERAKKLIEGETIEQRAIIVEGTVGEIIMEFVEDEKATDELIDEVIEIGDELVKTILENPNLTLEEIKELIDEAREKMKEAIDKHL
B6: GBRAP_78_6743 (protein)
chain: KAEEVIDETIETLNEALKALSSKPIEEVGDAMLHLLDASEALIEAEEEGFPLEYIEEAARHLAAAIAEIEAKGIELPAEIMAALKASLEALKALAAEKKA
B7: GBRAP_128_3161 (protein)
chain: AVEEAKKKTKELMEKIKNSSLEEVEKLAKELVEMMKTASDEEVEAMAEVILEELPKLSAEKLEILADVLEEKMPELSPFGQNQAADVLVEALNEAEELEE
B8: GBRAP_78_6611 (protein)
chain: ETKEKILKLLEEAEELAREVRKLAPEVAEQAAELEVLLGTAIYMVDTGSESKEEILETLEEAEKAAKELKKLVEGLAEEVQKLVKEALEKIKEAIKLLKE
B9: GBRAP_160_4329 (protein)
chain: SEEFEKLIEFIDEEFEETKELIKGLSLEQVKVLIEGTFGEIIMEMSENESISDELVDFVVAERDALLATLDANPDLSEEEIKALIDEARERIKEALKKEA
B10: GBRAP_125_3105 (protein)
chain: MEEEILEALKLLAKALGFDDEDAEEAARLAREFSVKMTLYALLKAEGEEELADLVEKLTEEQAKKVLLKVAEWLKKNPNATKEEVLKKLKEVILEELEKA
B11: GBRAP_125_3108 (protein)
chain: SEEEILEALKRLAKALGFSEEEAEEAAELARKFSVKQTLYALFLAEGEEELADLVEKLTEEQAKRALLKLAKWLEENPNATKEEVLEQAKKILEEELAKQ
B12: GBRAP_9_7175 (protein)
chain: LKEAAKKAIEGLKEAKEFALEVVPEEKKEEINAAFDELIETVKKMQADDSVTKEEFRETLEKGFDKIIELAKKNLDPEIAAIVETELLTIKAEVDELLDE
B13: GBRAP_160_3978 (protein)
chain: SEEIEKLKKEIKELAEEAKELIEGESYEERLTIVRVMFGEILMLLMSNENVSDETEEEVAKVGDETIAYLEANPDLTEEEIKELIKEAEKKIFEILEKNE
B14: GBRAP_160_4224 (protein)
chain: METVEKLVKIFRENFEEALELIEGESLEEQKVILDVAAGEVILEAEEIEEATEEMVEIVDKKAEEAREELLEAREASKEEKRKLIEEHAEKLRKELEKVA
B15: GBRAP_74_6499 (protein)
chain: SAATEAAAEEFAALLRAGASYEELMAHLAKMNVEALNAAVIKATEVARANADELTEEQIDALAELADRVFAESEDPEAIKAAGELVKILYERELRLEAER
B16: GBRAP_74_6501 (protein)
chain: AAADEAAAEEFAELLRRGASYEELMAHIAEMNVAALDLAVIKATEEARENAEKLTEEQIDALAELADRVFAESENPEAIAAAGELVKILYETEERRRAEE
B17: GBRAP_26_5460 (protein)
chain: MEEAERAAEAEVRAIAARLPDPRVAAAVVAEFSTELLEAEEAIENGEDPKEAFRKAREEFLAEARELMEEAGLSPEEIAAFEAELSAVFDKLEAEVLAEL
B18: GBRAP_52_6294 (protein)
chain: SMEEVEKKAKEIVELVKEGKLEEAIELAKKFVEENSLEEALELGKLLIEKIEELTPEEAELMLEVIEALAEEIEKEFGAEEEADILEAEAAAAAYKVLQK
B19: GBRAP_160_4717 (protein)
chain: SETAEKLKEYVDEEFDEAEELMKGESIEQRAIILEGTVGEIIMELFENPDASDELIDEVLKIGDEAVATLKANPDLSDEEIEELLDEARDKMKEAIDKHL
B20: GBRAP_137_3636 (protein)
chain: PNVTITTKTEDDLVEINIEFDDPELAEEVAELIEDVAHKHGALALSIEINEDGTLDATIWVPKEKAQALLDALIKALKEKFNATVTVIDEDTGEVKTIKA
B21: GBRAP_137_3622 (protein)
chain: KKVTITFYEEDGVAIAEITADTSVDKEKVLALVEEVAEEHGVQLVEALVEPDEPLVLYLVGTPEQVIAAVKDLIERLKSELGIEVVLESEGAEELVEEVK
B22: GBRAP_137_3623 (protein)
chain: KKVKITFYEEDGVAIAEITADTSVDKEKVLEIVEEVAEKHGVKLVVALTEPDEPAVFYLVGTPEQVIAAVKELIKRLKEELGIEVELSSEGAEELVEEVK
B23: GBRAP_160_4497 (protein)
chain: SERKERAKERARELVEEAAEAIREEEGEGKEQIARAYAGDIALELLELGVVSEEQEEEVLRLAEEGFRRMVEASEKGEEELERAAEELKRRLEELIEEFA
B24: GBRAP_160_4123 (protein)
chain: KEKKRKTLLDSAKDVEETLKIIEDLSPEEAGTLAIVTLGQILLDNDELDDEFPEIEKLADEAIEKLRETAKTDPEKLKELSKELLEEIRELLLKKAEELK
B25: GBRAP_52_5921 (protein)
chain: SDEEARALAEAILEAALAGREDELRALIKRLVEEKSLEEIKRVIEELARLTAELGPEHYDLFADIMDLLLDAAEEAGRDVEEVDYAIAEAAGLLYDAEQA
B26: GBRAP_160_4321 (protein)
chain: SALMEELKKEIEEIAEEAKELIEGESPEQRRTIVKVALGEILLLAIENPEISDELEDKIAEIADAAEAELDANPDLSEEEVKELLEKAVKEILELIEKEE
B27: GBRAP_160_3995 (protein)
chain: SEKKKKLLEKIKEILEETYELMKGESPEERLAIARVAAGDILLELFESELVSDETEEKIDEVLDEFVATVEANPDMSDEELKELLEETLEKIEKIIEENS
B28: GBRAP_160_4762 (protein)
chain: KEELKKLKEEIEEIFKEHIELLKEVPKEKAVTVVEGAMGEVLMLAFSSEAVSDELEEKIGEIMDEAVERAKENKDAPVEVHIKILEEAREKILELIEEEI
B29: GBRAP_52_6056 (protein)
chain: MEARIEALARAIAAAIAAGDLDAALALLREAIATLTPEEIRRTLQLAARLVAGLGEEAHERFVELLDEAHELMIEAGISEEEADIIVGDAEAALARAVAA

Molecular target: GABARAP, O95166
Sequence (O95166 whole entry, the tested form may be a part): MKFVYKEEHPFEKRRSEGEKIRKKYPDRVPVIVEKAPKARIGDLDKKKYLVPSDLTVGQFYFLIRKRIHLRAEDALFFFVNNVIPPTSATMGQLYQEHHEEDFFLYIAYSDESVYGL
Experiment: median log2 fold change of GCK-ALFA target abundance (FLAG IP / Myc IP barcode read proportion) (log2 ratio); each designed protein is fused to an ALFA-tag nanobody in HEK293 cells to bring the named protein to FLAG-tagged glucokinase (GCK); Myc marks an untargeted standard; higher = target protein stabilised (more abundant)
Conditions: target protein: 3xFLAG-MCP-GCK-ALFA reporter; HEK293 landing pad (RPLP)
Summary of the method: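 HEK293 landing-pad cells received a recombined binder library fused to the ALFA nanobody and were induced with 2 μg mL^−1 doxycycline, then transfected with a plasmid encoding a FLAG-tagged target and a Myc-tagged standard. Lysates were collected after 48 h for anti-FLAG and anti-Myc immunoprecipitation, and the circular RNA barcodes were reverse transcribed, amplified and sequenced. Target abundance for each binder is the median log2 ratio of FLAG to Myc barcode read proportions. Barcodes had to reach a proportion of at least 10^−7 in both replicates, each binder needed at least 3 barcodes per replicate, a pseudocount of 10^−6 was applied, and the two replicates were pooled.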

**Q.** For B1, which “median log2 fold change” value is on record?
**A.** The value was -0.533.

**Q.** How did the “median log2 fold change” value turn out when B2 was run?
**A.** Its value is -0.119.

**Q.** How did the “median log2 fold change” value turn out when B3 was run?
**A.** The value was 0.0481.

**Q.** With B4 as the binder, how does the “median log2 fold change” value read?
**A.** Its value is 0.222.

**Q.** Which “median log2 fold change” value does the source give for B5 here?
**A.** The value was -0.628.

**Q.** For B6, which “median log2 fold change” value is on record?
**A.** The value was -0.0804.

**Q.** How did the “median log2 fold change” value turn out when B7 was run?
**A.** The value was 0.0696.

**Q.** B8 was tested. Which “median log2 fold change” value did it give?
**A.** The value was 0.172.

**Q.** How did the “median log2 fold change” value turn out when B9 was run?
**A.** Its value is -0.22.

**Q.** B10 was tested. Which “median log2 fold change” value did it give?
**A.** Its value is -0.694.

**Q.** B11 was tested. Which “median log2 fold change” value did it give?
**A.** The value was -0.437.

**Q.** Which “median log2 fold change” value does the source give for B12 here?
**A.** Its value is 0.286.

**Q.** B13 was tested. Which “median log2 fold change” value did it give?
**A.** The value was 0.206.

**Q.** Which “median log2 fold change” value does the source give for B14 here?
**A.** The value was -0.617.

**Q.** B15 was tested. Which “median log2 fold change” value did it give?
**A.** The value was -0.772.

**Q.** For B16, which “median log2 fold change” value is on record?
**A.** The value was 0.0485.

**Q.** For B17, which “median log2 fold change” value is on record?
**A.** Its value is 0.197.

**Q.** For B18, which “median log2 fold change” value is on record?
**A.** The value was 0.0653.

**Q.** Which “median log2 fold change” value does the source give for B19 here?
**A.** Its value is -0.000956.

**Q.** With B20 as the binder, how does the “median log2 fold change” value read?
**A.** Its value is -0.117.

**Q.** How did the “median log2 fold change” value turn out when B21 was run?
**A.** The value was -0.288.

**Q.** Which “median log2 fold change” value does the source give for B22 here?
**A.** Its value is -0.628.

**Q.** With B23 as the binder, how does the “median log2 fold change” value read?
**A.** Its value is 0.292.

**Q.** Which “median log2 fold change” value does the source give for B24 here?
**A.** The value was 0.128.

**Q.** B25 was tested. Which “median log2 fold change” value did it give?
**A.** Its value is -0.394.

**Q.** For B26, which “median log2 fold change” value is on record?
**A.** Its value is -0.0253.

**Q.** With B27 as the binder, how does the “median log2 fold change” value read?
**A.** Its value is -0.00842.

**Q.** For B28, which “median log2 fold change” value is on record?
**A.** Its value is 0.0708.

**Q.** With B29 as the binder, how does the “median log2 fold change” value read?
**A.** Its value is -0.851.
